Laboratory results published in the supplement of paper PMC10849652.
The full data set covers some 7,900 targets. This sample favours those with a hit. About 0.6% of all pairs of compound and target were hits. Unmarked numbers belong to inactive results.

Key:
Assay in all cases: log2 fold change, soluble protein after heating vs DMSO (PISA); higher = thermal stabilisation; K562 cells, 10 uM, 30 min; active = over 0.2 and 3.5 SD of the protein, either way, in both replicates (recomputed)
bafetinib = compound: Cc1ccc(NC(=O)c2ccc(CN3CC[C@H](N(C)C)C3)c(C(F)(F)F)c2)cc1Nc1nccc(-c2cncnc2)n1 [bafetinib]
Outline: (§1)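 Soluble protein was defined as the supernatant after 21,000xg for 90 min. It came from K562 cells at 2×10^6 cells/mL given 10 μM compound for 30 min, heated in aliquots for 3 min across 48°C-58°C, pooled, and extracted in PBS with 0.5% NP-40 at 4°C, and was quantified by TMTpro 16plex LC-MS/MS with equalised channel sums. Thermal stability against control samples, from duplicates, is reported as log2 fold change.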

[1] = compound: Cc1cccc(CC(=O)N2CCc3c2ccc(-c2cn(C)c4ncnc(N)c24)c3F)n1
Outline: as §1

nilotinib = compound: Cc1cn(-c2cc(NC(=O)c3ccc(C)c(Nc4nccc(-c5cccnc5)n4)c3)cc(C(F)(F)F)c2)cn1 [nilotinib]
Outline: as §1

[2] = compound: Cc1nc(Nc2n[nH]c3c2CN(C(=O)N[C@H](CN(C)C)c2ccccc2)C3(C)C)c2sccc2n1
Outline: as §1

dasatinib = compound: Cc1nc(Nc2ncc(C(=O)Nc3c(C)cccc3Cl)s2)cc(N2CCN(CCO)CC2)n1 [dasatinib]
Outline: as §1

[3] = compound: Cc1ncc(-c2ccnc(Nc3ccc(S(C)(=O)=O)cc3)n2)n1C(C)C
Outline: as §1

[4] = compound: Cn1cc(-c2ccc3c(c2)CCN3C(=O)Cc2cccc(C(F)(F)F)c2)c2c(N)ncnc21
Outline: as §1

[5] = compound: Cn1cc(-c2ccc3nnc(C(F)(F)c4ccc5ncccc5c4)n3n2)cn1
Outline: as §1

tipifarnib = compound: Cn1cncc1[C@@](N)(c1ccc(Cl)cc1)c1ccc2c(c1)c(-c1cccc(Cl)c1)cc(=O)n2C [tipifarnib]
Outline: as §1

mubritinib = compound: FC(F)(F)c1ccc(/C=C/c2nc(COc3ccc(CCCCn4ccnn4)cc3)co2)cc1 [mubritinib]
Outline: as §1

[6] = compound: NC(=O)Nc1cc(-c2cccc(F)c2)sc1C(=O)N[C@H]1CCCNC1
Outline: as §1

[7] = compound: NC(=O)c1cnc(N[C@@H]2CCCC[C@@H]2N)nc1Nc1cccc(-n2nccn2)c1
Outline: as §1

[8] = compound: NC1(c2ccc(-c3nc4ccn5c(=O)[nH]nc5c4cc3-c3ccccc3)cc2)CCC1
Outline: as §1

[9] = compound: NCC(=O)Nc1ccc(-n2nc(C(F)(F)F)cc2-c2ccc3c(ccc4ccccc43)c2)cc1
Outline: as §1

entinostat = compound: Nc1ccccc1NC(=O)c1ccc(CNC(=O)OCc2cccnc2)cc1 [entinostat]
Outline: as §1

vorinostat = compound: O=C(CCCCCCC(=O)Nc1ccccc1)NO [vorinostat]
Outline: as §1

citarinostat = compound: O=C(CCCCCCNC(=O)c1cnc(N(c2ccccc2)c2ccccc2Cl)nc1)NO [citarinostat]
Outline: as §1

silmitasertib = compound: O=C(O)c1ccc2c(c1)nc(Nc1cccc(Cl)c1)c1ccncc12 [silmitasertib]
Outline: as §1

[10] = compound: O=C1NC(=O)C(c2cnc3ccccn23)=C1c1cn2c3c(cc(F)cc13)CN(C(=O)N1CCCCC1)CC2
Outline: as §1

[11] = compound: c1cc(OCCN2CCCCC2)cc(-c2n[nH]c3ccc(-c4nnc[nH]4)cc23)c1
Outline: as §1

Sequence of UniProt P12235 (P12235 whole entry, looked up): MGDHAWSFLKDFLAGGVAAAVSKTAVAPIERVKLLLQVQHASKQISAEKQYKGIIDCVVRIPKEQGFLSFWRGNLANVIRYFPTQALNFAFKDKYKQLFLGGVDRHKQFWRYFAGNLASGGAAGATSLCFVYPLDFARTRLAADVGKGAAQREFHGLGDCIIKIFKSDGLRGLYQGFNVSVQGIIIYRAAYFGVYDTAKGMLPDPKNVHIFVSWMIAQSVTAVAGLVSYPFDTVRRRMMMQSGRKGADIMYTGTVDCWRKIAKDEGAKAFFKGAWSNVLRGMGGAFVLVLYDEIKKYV
Sequence of UniProt Q9Y5J6 (Q9Y5J6 whole entry, looked up): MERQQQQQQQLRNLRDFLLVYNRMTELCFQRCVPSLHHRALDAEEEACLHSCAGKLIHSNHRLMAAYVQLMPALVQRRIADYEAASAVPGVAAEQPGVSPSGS
Sequence of UniProt O15400 (O15400 whole entry, looked up): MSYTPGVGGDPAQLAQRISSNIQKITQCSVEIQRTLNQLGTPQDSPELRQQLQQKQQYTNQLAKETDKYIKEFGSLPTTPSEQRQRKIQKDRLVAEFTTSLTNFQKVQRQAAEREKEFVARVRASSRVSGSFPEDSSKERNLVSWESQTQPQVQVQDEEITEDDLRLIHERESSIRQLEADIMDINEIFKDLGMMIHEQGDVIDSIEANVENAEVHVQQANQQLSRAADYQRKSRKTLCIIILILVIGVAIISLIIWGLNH
Sequence of UniProt O14975 (O14975 whole entry, looked up): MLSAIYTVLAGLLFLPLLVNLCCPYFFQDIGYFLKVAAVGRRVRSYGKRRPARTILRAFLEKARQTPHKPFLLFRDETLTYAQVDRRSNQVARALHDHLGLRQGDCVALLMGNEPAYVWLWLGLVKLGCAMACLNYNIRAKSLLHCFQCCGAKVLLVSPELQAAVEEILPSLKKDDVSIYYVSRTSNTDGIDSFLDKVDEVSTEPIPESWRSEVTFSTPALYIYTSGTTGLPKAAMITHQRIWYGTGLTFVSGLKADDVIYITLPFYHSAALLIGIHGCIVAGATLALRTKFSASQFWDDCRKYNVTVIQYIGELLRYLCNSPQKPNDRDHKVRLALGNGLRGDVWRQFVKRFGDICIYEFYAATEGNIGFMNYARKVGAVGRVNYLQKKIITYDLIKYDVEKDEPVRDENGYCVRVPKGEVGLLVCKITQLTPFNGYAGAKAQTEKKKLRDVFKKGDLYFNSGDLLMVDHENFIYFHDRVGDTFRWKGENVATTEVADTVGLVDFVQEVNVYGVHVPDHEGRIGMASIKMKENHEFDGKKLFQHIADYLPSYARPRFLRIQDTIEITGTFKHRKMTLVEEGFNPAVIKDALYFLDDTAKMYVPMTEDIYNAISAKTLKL
Sequence of UniProt Q86UE8 (Q86UE8 whole entry, looked up): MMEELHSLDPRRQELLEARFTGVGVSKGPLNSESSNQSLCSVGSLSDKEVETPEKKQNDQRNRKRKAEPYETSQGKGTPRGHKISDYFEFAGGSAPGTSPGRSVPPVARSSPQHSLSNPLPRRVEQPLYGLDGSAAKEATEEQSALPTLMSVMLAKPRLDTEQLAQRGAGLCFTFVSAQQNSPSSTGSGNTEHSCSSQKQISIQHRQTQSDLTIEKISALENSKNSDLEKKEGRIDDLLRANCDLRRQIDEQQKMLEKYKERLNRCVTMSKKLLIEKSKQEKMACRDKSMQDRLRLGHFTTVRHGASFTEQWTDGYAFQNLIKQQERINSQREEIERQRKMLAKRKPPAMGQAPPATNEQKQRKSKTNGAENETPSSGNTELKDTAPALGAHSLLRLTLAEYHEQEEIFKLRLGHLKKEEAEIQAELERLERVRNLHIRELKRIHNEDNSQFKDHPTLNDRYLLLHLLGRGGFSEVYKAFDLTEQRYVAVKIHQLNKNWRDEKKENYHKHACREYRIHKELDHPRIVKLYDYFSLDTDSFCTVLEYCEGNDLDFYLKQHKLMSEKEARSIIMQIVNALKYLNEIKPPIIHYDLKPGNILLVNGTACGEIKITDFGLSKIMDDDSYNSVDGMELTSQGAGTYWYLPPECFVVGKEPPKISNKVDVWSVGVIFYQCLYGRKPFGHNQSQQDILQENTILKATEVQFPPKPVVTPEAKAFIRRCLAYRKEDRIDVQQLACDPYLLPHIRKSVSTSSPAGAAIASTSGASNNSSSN
Sequence of UniProt Q13501 (Q13501 whole entry, looked up): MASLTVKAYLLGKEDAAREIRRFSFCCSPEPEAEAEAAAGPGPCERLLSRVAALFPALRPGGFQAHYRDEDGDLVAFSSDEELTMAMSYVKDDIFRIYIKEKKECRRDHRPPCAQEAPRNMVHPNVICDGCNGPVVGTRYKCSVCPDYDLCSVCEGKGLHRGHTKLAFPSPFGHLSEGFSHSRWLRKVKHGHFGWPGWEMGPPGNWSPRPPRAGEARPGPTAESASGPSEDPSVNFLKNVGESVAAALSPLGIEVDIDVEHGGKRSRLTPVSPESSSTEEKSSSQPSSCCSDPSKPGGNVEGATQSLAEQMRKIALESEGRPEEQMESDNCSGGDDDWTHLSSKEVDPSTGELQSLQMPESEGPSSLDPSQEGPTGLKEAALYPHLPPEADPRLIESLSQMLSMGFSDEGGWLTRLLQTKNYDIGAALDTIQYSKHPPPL
Sequence of UniProt Q96BW9 (Q96BW9 whole entry, looked up): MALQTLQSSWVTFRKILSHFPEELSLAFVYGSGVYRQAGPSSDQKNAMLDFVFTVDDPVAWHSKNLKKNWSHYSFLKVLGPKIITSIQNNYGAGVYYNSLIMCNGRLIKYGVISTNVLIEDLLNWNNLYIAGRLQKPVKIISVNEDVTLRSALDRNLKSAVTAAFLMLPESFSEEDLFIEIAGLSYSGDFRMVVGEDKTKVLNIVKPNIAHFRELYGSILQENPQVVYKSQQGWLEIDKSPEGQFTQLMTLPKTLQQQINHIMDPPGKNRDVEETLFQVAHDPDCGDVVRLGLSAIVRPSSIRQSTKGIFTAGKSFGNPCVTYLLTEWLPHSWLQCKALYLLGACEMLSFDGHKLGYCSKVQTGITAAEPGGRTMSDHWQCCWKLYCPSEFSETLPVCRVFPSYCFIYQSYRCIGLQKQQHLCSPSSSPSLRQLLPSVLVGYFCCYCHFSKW
Sequence of UniProt Q9ULP9 (Q9ULP9 whole entry, looked up): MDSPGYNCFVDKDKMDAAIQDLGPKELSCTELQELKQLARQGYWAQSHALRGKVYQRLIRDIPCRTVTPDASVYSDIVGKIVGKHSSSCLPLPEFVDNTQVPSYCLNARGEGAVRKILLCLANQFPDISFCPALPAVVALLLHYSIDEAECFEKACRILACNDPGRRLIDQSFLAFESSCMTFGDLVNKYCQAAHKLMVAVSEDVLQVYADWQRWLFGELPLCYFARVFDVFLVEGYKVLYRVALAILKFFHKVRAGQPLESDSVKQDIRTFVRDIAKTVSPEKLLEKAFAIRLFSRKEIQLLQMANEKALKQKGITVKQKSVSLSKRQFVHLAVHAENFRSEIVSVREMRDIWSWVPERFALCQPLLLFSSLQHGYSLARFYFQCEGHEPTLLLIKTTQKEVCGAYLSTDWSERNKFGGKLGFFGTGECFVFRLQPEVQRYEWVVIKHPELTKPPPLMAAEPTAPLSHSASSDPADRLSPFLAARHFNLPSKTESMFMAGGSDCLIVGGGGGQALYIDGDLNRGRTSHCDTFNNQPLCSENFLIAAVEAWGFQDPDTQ
Sequence of UniProt Q02447 (Q02447 whole entry, looked up): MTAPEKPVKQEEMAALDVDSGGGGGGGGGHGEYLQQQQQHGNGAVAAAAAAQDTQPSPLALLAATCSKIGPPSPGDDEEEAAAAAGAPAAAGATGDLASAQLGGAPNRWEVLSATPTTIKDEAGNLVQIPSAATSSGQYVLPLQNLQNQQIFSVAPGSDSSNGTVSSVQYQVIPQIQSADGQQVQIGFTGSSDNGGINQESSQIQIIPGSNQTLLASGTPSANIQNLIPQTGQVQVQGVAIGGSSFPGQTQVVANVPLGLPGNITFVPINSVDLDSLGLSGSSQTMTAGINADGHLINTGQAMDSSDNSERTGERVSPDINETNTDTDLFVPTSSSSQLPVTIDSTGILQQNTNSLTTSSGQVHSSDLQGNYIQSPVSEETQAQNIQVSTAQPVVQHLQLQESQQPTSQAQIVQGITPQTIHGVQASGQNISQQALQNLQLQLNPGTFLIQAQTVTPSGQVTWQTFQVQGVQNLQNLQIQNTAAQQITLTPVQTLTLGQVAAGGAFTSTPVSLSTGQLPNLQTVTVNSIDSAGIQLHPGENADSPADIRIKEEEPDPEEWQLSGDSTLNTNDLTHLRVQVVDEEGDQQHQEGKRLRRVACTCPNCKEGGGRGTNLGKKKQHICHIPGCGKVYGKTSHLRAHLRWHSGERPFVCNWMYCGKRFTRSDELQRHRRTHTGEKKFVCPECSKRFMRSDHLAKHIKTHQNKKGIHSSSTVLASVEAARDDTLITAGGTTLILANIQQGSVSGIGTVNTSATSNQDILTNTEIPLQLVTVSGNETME
Sequence of UniProt Q13242 (Q13242 whole entry, looked up): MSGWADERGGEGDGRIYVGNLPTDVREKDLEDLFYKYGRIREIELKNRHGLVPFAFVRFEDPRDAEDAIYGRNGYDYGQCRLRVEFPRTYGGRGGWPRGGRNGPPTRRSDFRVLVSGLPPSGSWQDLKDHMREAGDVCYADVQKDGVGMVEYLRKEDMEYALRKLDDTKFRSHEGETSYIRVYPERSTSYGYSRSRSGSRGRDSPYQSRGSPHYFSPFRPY
Sequence of UniProt Q15005 (Q15005 whole entry, looked up): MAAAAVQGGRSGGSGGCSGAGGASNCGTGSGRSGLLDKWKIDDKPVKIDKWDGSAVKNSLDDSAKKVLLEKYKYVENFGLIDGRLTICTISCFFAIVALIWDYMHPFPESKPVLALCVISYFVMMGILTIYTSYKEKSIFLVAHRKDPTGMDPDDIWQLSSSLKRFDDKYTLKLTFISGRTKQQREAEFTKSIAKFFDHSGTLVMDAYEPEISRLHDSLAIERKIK

Target	log2 fold change (bafetinib)	log2 fold change [1]	log2 fold change (nilotinib)	log2 fold change [2]	log2 fold change (dasatinib)	log2 fold change [3]	log2 fold change [4]	log2 fold change [5]	log2 fold change (tipifarnib)	log2 fold change (mubritinib)	log2 fold change [6]	log2 fold change [7]	log2 fold change [8]	log2 fold change [9]	log2 fold change (entinostat)	log2 fold change (vorinostat)	log2 fold change (citarinostat)	log2 fold change (silmitasertib)	log2 fold change [10]	log2 fold change [11]
TLK2 isoform 2 (UniProt Q86UE8)	-0.051	-0.042	0.006	-0.407 (active)	-0.01	0.007	0.046	-0.033	0.01	-0.001	-0.059	0.049	-0.042	-0.037	0.036	0.1	0.016	0.034	-0.026	-0.052
STX7 (UniProt O15400)	-0.06	-0.135	0.009	0.013	0.03	-0.017	-0.007	0.029	0.025	0.007	0.036	-0.02	-0.072	0.011	-0.028	-0.093	-0.002	0.017	-0.006	0.079
STAT5A (UniProt P42229)	0.034	0.208	-0.112	-0.338 (active)	-0.191	-0.051	0	0.104	-0.107	0.371 (active)	-0.115	-0.112	-0.112	-0.115	0.112	0.061	0.194	0.037	-0.029	0.061
SLC27A2 (UniProt O14975)	0.044	0.005	0.179	-0.104	-0.106	0.025	0.054	0.073	0.187	-0.001	-0.068	-0.091	0.007	-0.047	-0.023	-0.053	0.059	0.083	0.247	-0.035
SLC25A4 (UniProt P12235)	-0.027	-0.097	-0.004	-0.03	0.033	-0.014	0.022	-0.005	0.026	-0.024	-0.012	-0.035	-0.056	-0.006	-0.019	-0.12	-0.021	0.009	-0.025	-0.002
TAMM41 isoform 3 (UniProt Q96BW9)	-0.278 (active)	-0.041	-0.112	-0.005	-0.108	0.026	0.037	0.028	-0.043	-0.044	0.001	-0.052	-0.148	-0.059	0.022	0.023	0.013	-0.004	-0.125	-0.043
TCERG1 (UniProt O14776)	0.03	0.077	-0.093	-0.24	-0.26	0.02	0.088	0.07	-0.097	0.183	-0.026	-0.075	-0.123	-0.112	0.159	0.129	0.129	0.022	-0.153	0
TIMM10B (UniProt Q9Y5J6)	0.4	-0.138	0.006	-0.04	0.138	-0.052	0.01	0.224	-0.001	0.065	0.021	0.257	-0.111	-0.007	0.016	-0.202	0.074	0.034	-0.04	0.022
SURF2 (UniProt Q15527)	-0.103	0.039	0.054	-0.048	-0.02	0.082	-0.012	0.053	0.034	-0.013	0.019	0.076	0.033	0.088	-0.012	-0.009	0.06	0.079	-0.004	-0.018
TBC1D24 (UniProt Q9ULP9)	-0.007	0.049	-0.069	-0.318 (active)	-0.15	-0.219	0.098	-0.045	-0.106	0.097	0.047	-0.038	-0.091	-0.002	0.029	0.291	0.016	-0.135	-0.082	-0.096
SP3 (UniProt Q02447)	0.022	-0.018	-0.01	0.093	0	-0.042	-0.044	0.103	-0.041	-0.045	0.15	-0.011	-0.033	0.025	0.027	-0.026	-0.147	0.046	-0.02	0.04
SPCS2 (UniProt Q15005)	-0.057	0.003	0.014	-0.034	0	0	0.053	0.025	-0.035	0.037	0	-0.002	-0.072	0.143	0.016	0.024	0.224	-0.001	-0.021	0.23
SMC5 (UniProt Q8IY18)	0.02	-0.029	0	-0.095	0.05	0.082	0.006	-0.102	0.032	-0.004	0.057	-0.034	-0.083	-0.051	-0.033	0.017	-0.021	0.052	-0.1	-0.051
SMCHD1 (UniProt A6NHR9)	0.306	0	0.037	-0.011	-0.319	-0.044	-0.061	-0.084	-0.003	-0.136	-0.085	-0.352	0.159	-0.423	0.08	0.19	0.085	0.095	0.206	-0.176
SRSF9 (UniProt Q13242)	0.166	-0.02	0.014	0.05	0.422	0.001	-0.377	-0.129	0.298	-0.189	0.079	0.17	0.398	0.171	-0.072	0.029	-0.114	0.195	0.245	-0.237
SQSTM1 (UniProt Q13501)	-0.138	0.056	0.042	-0.227	-0.006	0.172	0.001	0.022	0.186	0.034	-0.036	-0.12	-0.068	-0.079	0.051	0.007	0.081	0.056	0.019	-0.094
